Screening data (PubChem)
eLon inh: inhibitors of E. coli Lon protease, primary screen, biochemical, fluorescence polarization. purified E. coli Lon protease. inhibition, % at 7.94 µM. 360,000 compounds, 0.42% hits; in the data active means inhibition above about 13%, passing the limit was not always enough;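 further: 0% = enzyme with probe and DMSO and 100% = no enzyme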
MEX-5 binding: MEX-5 zinc finger RNA-binding disruptors – biochemical, C. elegans, fluorescence polarization, MLPCN library, primary screen; Zinc finger protein mex-5 (Caenorhabditis elegans), Q9XUB2; MEX-5/FITC-TCR2 RNA binding; stronger effect = lower value; activity score (negative = inhibition of binding), % at 10 µM; 300,000 compounds, 0.38% hits;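 active means inhibition past about -25% in most replicates, and total fluorescence under double the plate's negative control median, limit read from the data; inconclusive means replicates evenly split on the limit, or fluorescence at least double controls; inactive means too little inhibition in most replicates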;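 further: 0% = DMSO and -100% = 5 µM competing unlabeled TCR2 RNA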
GLD-1 RNA inh: GLD-1/TGE RNA complex disruptors, primary screen, biochemical, fluorescence polarization | Female germline-specific tumor suppressor gld-1 (Caenorhabditis elegans), Q17339 | purified GLD-1 + fluorescein TGE RNA | inhibition, % at 5.96 µM | 320,000 compounds, 0.44% hits;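 active means percent inhibition above a per-plate cutoff, the plate mean of test compounds plus 3 SD, cut at about 30% in these data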;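 further: 0% = DMSO wells with GLD-1 and probe and 100% = wells lacking GLD-1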
Target sequence (Q17339 whole entry, looked up): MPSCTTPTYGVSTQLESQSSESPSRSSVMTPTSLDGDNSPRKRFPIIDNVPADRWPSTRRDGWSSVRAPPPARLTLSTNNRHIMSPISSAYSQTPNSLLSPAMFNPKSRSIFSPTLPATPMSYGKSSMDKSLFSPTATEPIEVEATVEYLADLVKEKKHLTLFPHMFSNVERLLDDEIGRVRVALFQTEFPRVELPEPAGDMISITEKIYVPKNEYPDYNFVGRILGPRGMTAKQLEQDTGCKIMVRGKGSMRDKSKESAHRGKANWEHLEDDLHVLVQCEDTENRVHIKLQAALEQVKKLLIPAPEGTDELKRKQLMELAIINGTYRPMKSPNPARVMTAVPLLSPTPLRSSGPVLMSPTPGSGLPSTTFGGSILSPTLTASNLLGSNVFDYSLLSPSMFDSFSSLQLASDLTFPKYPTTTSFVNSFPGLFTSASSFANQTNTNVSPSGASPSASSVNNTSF
EBV gp42 inh: Epstein-Barr virus gp42 inhibitors, primary screen, biochemical, uHTS, fluorescence polarization | Glycoprotein 42 (Epstein-Barr virus (strain AG876)), Q1HVG2 | 220,000 compounds, 0.42% hits | Fluorescence polarization binding assay, mP read-out | inhibition, % (tested at 21.74 µM); in the data active means inhibition above about 50%
Target sequence (Q1HVG2 whole entry, looked up): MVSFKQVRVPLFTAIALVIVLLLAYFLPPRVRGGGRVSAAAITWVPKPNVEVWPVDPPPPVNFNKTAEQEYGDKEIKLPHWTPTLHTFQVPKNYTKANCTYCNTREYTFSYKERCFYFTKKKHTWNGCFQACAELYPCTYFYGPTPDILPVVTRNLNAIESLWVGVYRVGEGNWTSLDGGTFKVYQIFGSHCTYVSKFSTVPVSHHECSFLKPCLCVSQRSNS
MCL1 BIM primary: inhibitors of MCL1 binding to BIM-BH3, primary screen, biochemical, fluorescence polarization. GST-MCL1 / FITC-Bim-BH3 fluorescence polarization. Induced myeloid leukemia cell differentiation protein Mcl-1 (Homo sapiens), Q07820. inhibition, % at 10.9 µM. 320,000 compounds, 0.68% hits;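 active means inhibition above the mean inhibition of all tested compounds plus 3 SD, set per campaign, cut at about 40% in these data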;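 further: 0% = DMSO wells and 100% = unlabeled Bim-BH3 peptide control; higher means more loss of mP so more displacement of Bim peptide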
Bcl-xL primary: inhibitors of human Bcl-xL, primary screen, biochemical, fluorescence polarization, HTS | Bcl-2-like protein 1 (Homo sapiens), Q07817 | GST-Bcl-xL / FITC-Bim BH3 peptide fluorescence polarization | inhibition, % at 10.9 µM | 320,000 compounds, 0.7% hits;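 active means inhibition above the mean of all tested compounds plus 3 SD, cutoff set per campaign, cut at about 30% in these data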;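 further: 0% = DMSO wells and 100% = unlabeled Bim-BH3 peptide competitor; inhibitors lower millipolarization by displacing the labeled peptide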
Bcl-xL conf: Bcl-xL inhibitors blocking Bim BH3 binding, confirmation, counter-screen for MCL1 inhibitor project, biochemical, fluorescence polarization; shares compounds with MCL1 BIM primary; GST-Bcl-xL / FITC-Bim BH3 peptide FP binding; inhibition, % at 10.9 µM; 1,700 compounds, 54% hits;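 active means inhibition above a cutoff equal to the mean inhibition of all tested compounds plus 3 SD, cut at about 30% in these data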;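 further: 0% = DMSO wells and 100% = unlabeled Bim BH3 control peptide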
MCL1 inh confirm: inhibitors of MCL1 binding to BIM-BH3, confirmation, biochemical, fluorescence polarization, triplicate; shares compounds with MCL1 BIM primary; AID 2168, 2009; inhibition, % at 10.9 µM; 1,700 compounds, 61% hits; GST-MCL1 / FITC-Bim-BH3 fluorescence polarization;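 active means inhibition above the average of all tested compounds plus 3 SD, cut at about 40% in these data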;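 further: 0% = DMSO wells and 100% = unlabeled Bim-BH3 control peptide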
GLD1 RNA confirm: GLD-1/TGE RNA binding inhibitors, retest, confirmation, biochemical, fluorescence polarization, triplicate | shares compounds with GLD-1 RNA inh | GLD-1/FL-TGE RNA fluorescence polarization | inhibition, % at 5.96 µM | 550 compounds, 10% hits;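 active means average inhibition across triplicates above the hit cutoff set in the primary screen, cut at about 32% in these data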;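 further: 0% = GLD-1 with RNA probe and DMSO and 100% = wells lacking GLD-1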
E coli Lon conf: E. coli Lon protease inhibitor retest, confirmation, biochemical, fluorescence polarization; shares compounds with eLon inh; purified E. coli Lon; inhibition, % at 7.94 µM; 1,400 compounds, 31% hits; AID 602230, 2012; in the data active means inhibition above about 16%;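 further: 0% = enzyme with probe and DMSO and 100% = no enzyme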
Numbers without * were called inactive; ? = inconclusive; nt = no result given; + = active, no number. Rows were chosen to be rich in hits. Some 1.5% of all compounds tested hit in one or more screens of this group.

SMILES | eLon inh | MEX-5 binding | GLD-1 RNA inh | EBV gp42 inh | MCL1 BIM primary | Bcl-xL primary | Bcl-xL conf | MCL1 inh confirm | GLD1 RNA confirm | E coli Lon conf
Cc1sc2ncn(CC(=O)NCc3ccco3)c(=O)c2c1-c1ccc(F)cc1 | -6 | 0 | 5 | -18 | 16 | 4 | nt | nt | nt | nt
CS(=O)(=O)c1sc2nc(-c3cccs3)cc(-c3ccccc3)c2c1N | 20* | 2 | 53* | -29 | -3 | 23 | nt | nt | -14 | -23
Nc1cnccc1C(=O)O | 131* | -30* | 98* | 5 | 125* | 107* | 144* | 174* | nt | 80*
O=C(COc1cccnc1[N+](=O)[O-])Nc1ncc(Cl)cc1Cl | 18* | nt | 31 | nt | 78* | 64* | 61* | 98* | nt | -4
CCc1cccc(C)c1NC(=O)C1=C(C(=O)O)CCCC1 | 19* | -1 | 39* | 1 | 32 | 29 | nt | nt | 7 | 32*
Cc1ccc[n+](-c2nc([O-])sc2C=O)c1 | 92* | nt | 156* | 142* | + | 173* | 169* | + | nt | 148*
CNc1cccc2c1C(=O)c1ccccc1C2=O | 50* | -11 | 46* | 78* | 92* | 82* | 84* | 95* | 10 | 41*
CCN(C(=O)c1coc(=O)c(Br)c1)c1ccc2c(c1)OCO2 | 21* | -12 | 18 | 32 | 62* | 58* | 110* | 122* | nt | 4
COc1ccc(/C=C2/SC(c3ccc(C)cc3)=NC2=O)cc1OC | -146 | ? | -63 | 13 | -95 | -56 | nt | nt | nt | nt
CCN(CC)c1ccc(C=C2C(=O)OC3(CCCCC3)OC2=O)cc1 | -7 | 5 | -22 | -89 | -46 | -21 | nt | nt | nt | nt
Cc1ccc2c(ccc[n+]2CC(=O)c2ccccc2)c1 | -2 | -3 | -20 | 13 | 20 | 24 | nt | nt | nt | nt
CC(=O)Nc1ccc(S(=O)(=O)Nc2nc3ccccc3nc2Sc2nncn2C)cc1 | 19* | -18 | 37* | 44 | 78* | 78* | 41* | 47* | nt | 14
O=C1C=C(NNC(=O)c2ccncc2)CC(c2ccccc2)C1 (stereo not given) | 68* | -18 | 126* | 2 | 72* | 75* | 26 | 39 | nt | -59
Cc1nn(C)c(C)c1N1C(=O)c2cccc3c(N)ccc(c23)C1=O | + | nt | + | 169* | + | + | + | + | nt | +
CCC(=O)NC(O)C(=O)c1ccc(C)cc1 (stereo not given) | -1 | 4 | 2 | -7 | -2 | 1 | nt | nt | nt | nt
CCn1c(C)nc2cc(OC)ccc21 | 1 | -2 | 3 | -28 | 2 | 6 | nt | nt | nt | nt
O=C1CC(/C=C/c2ccccn2)=Nc2ccccc2N1 | 4 | 0 | 32* | -11 | 53* | 56* | 1 | -1 | 0 | nt
Cc1cc(Cl)c2c(c1)[C@]1(C(=O)N2)[C@@H]2C(=O)N(Cc3ccccc3)C(=O)[C@@H]2[C@@H]2CCCN21 | 4 | 1 | -5 | 4 | 2 | 6 | nt | nt | nt | nt
Cc1cccc(-c2n[nH]c(S(C)(=O)=O)c2C#N)c1 | 0 | -3 | 2 | -13 | 0 | 6 | nt | nt | nt | nt
CC(C)[C@H](NC(=O)C1CC(=O)N(c2ccc3c(c2)OCO3)C1)C(=O)NC1CCCC1 (stereo not given in full) | 12 | -17 | 43* | nt | 54* | 55* | 37* | 65* | 20 | nt
CCOc1ccc2c(c1)C(N(CCN1CCOCC1)C(=S)Nc1ccccc1OC)CC(C)(C)O2 (stereo not given) | -5 | 2 | 8 | 9 | 7 | 5 | nt | nt | nt | nt
O=C(COC(=O)c1cc(-c2cccc3ccccc23)nc2ccccc12)NC1CCS(=O)(=O)C1 (stereo not given) | 178* | -16 | 97* | 45 | 185* | 152* | 63* | 80* | nt | 15
CCc1cc(C(=O)Nc2ccc(OC)nc2)sc1C | 50* | -58* | 85* | nt | 118* | 111* | 108* | 130* | nt | 5
O=C(O)c1ccccc1C1=Nc2ccc(O)cc2Oc2cc(O)ccc21 | 78* | ? | 135* | 84* | 196* | 167* | 142* | 178* | nt | 97*
CCC(CNc1cc(OC)cc2cccnc12)NC1CCCCC1 (stereo not given) | 71 | -11 | 33* | 22 | + | + | 50* | 62* | -6 | nt
SMILES | eLon inh | MEX-5 binding | GLD-1 RNA inh | EBV gp42 inh | MCL1 BIM primary | Bcl-xL primary | Bcl-xL conf | MCL1 inh confirm | GLD1 RNA confirm | E coli Lon conf
COc1ccc(-c2cc(=O)oc3cc(OCC(=O)c4cccc([N+](=O)[O-])c4)ccc23)cc1 | nt | 1 | nt | -5 | nt | nt | nt | nt | nt | nt
CC(=O)C1=C(O)C(=O)N(CCCn2ccnc2)C1c1ccc(C)cc1 (stereo not given) | -1 | -1 | 2 | 6 | 0 | 3 | nt | nt | nt | nt
Cc1nc2ccccc2n2c(O)c(CC(=O)O)cc12 | 148* | ? | 137* | 129* | + | + | 190* | + | nt | 119*
CN1CCCc2cc3c(C(F)(F)F)cc(=O)oc3nc21 | 27* | ? | 125* | 132* | 168* | 155* | 141* | 174* | nt | 103*
C#CCN1c2ccccc2Sc2cccnc21 | 165* | -11 | 93* | nt | + | + | 27 | 39 | nt | 21*
CC(=O)N1CCc2[nH]c3ccc(C)cc3c2C1 | -1 | -12 | 18 | nt | 18 | 16 | nt | nt | nt | nt
Nc1ccc2nc(-c3ccccc3)cnc2c1 | 34* | -13 | 81* | nt | 119* | 99* | 121* | 142* | nt | 107*
COc1ccc(-n2nnnc2C2c3ccccc3C(=O)N2C2CCN(Cc3ccccc3)CC2)cc1 (stereo not given) | -3 | nt | nt | nt | nt | nt | nt | nt | nt | nt
Cc1cccc(NC(=O)CSc2nnc(-c3ccco3)c(-c3ccco3)n2)c1C | 89* | -14 | 3 | 32 | 41* | 25 | 98* | 141* | nt | 2
